# Measurements as given in PubChem BioAssay (Tox21).
# Several values for one entry are separate records, joined by “and”; a condition that tells them apart may be missing. Equal values may be shown once. Where a structure was tested more than once in an assay, its records may differ in their call. Activity calls are given as the source filed them. A call without a number means that no potency is given here. Calls follow the shape of the dose curve; as a rule, active = well fitted activation curve with a large enough effect in the repeat runs; inconclusive = weak or mixed curves; inactive = flat fitted curve, though single readings scatter.
# Experiment: A CellTox Green Cytotoxicity Assay to monitor cytotoxicity in HEK293 cells - 0 hour (AID 1224869); also: nearly all actives have a fitted effect of over 50% in size
# Conditions: CellTox Green fluorescence; series mostly up to 76.8 µM
# Text: National Center for Advancing Translational Sciences [NCATS]
# NIH Chemical Genomics Center [NCGC]
# U.S. Environmental Protection Agency [EPA]
# National Institutes of Environmental Health Sciences [NIEHS]
# National Toxicology Program [NTP]
# Cell-based models are critical for drug discovery. Determining the natural cytotoxic effects resulting from test compounds is an essential research activity. A CellTox Green Cytotoxicity Assay to monitor cytotoxicity in real time of continues cell culture during 40 hours of the compound treatment was used to screen Tox21 10K library compounds in Hek293 cells. CellTox Green Cytotoxicity Assay is a nonlytic, homogeneous, biofluorescent method to measure cytotoxicity in cell culture after experimental manipulation. The assay system uses a proprietary asymmetric cyanine dye that is excluded from viable cells but preferentially stains the dead cell's DNA. […] Viable cells produce no appreciable increases in fluorescence. Therefore, the fluorescence signal produced by the binding interaction with dead cell DNA is proportional to cytotoxicity.
# The mixture of Hek293 cell suspension and reagents were dispensed at 600cells/6 ul/well in 1536-well tissue culture treated black solid bottom plates using a Multidrop dispenser. After the assay plates were incubated at a 37 C/5% CO2 incubator for 5 hours, 23 nL of compounds dissolved in DMSO, positive and negative controls was transferred to the assay plate by a pintool work station. The plates were incubated at 37 C for 40 hours. The fluorescence intensity were measured at 0h, 8h, 16h, 24h, 32h and 40h time points using ViewLux plate reader during compound treatment.
# Potency is read from the fitted curve at half-maximal effect.
row,Structure (SMILES),Potency
1,COc1ccccc1O,inactive
2,NCCNc1cccc2ccccc12,inactive
3,C[C@]12C[C@H](O)[C@H]3[C@@H](CCC4=CC(=O)CC[C@@]43C)[C@@H]1CC[C@@H]2C(=O)CO,inactive
4,CCn1cc(C(=O)O)c(=O)c2ccc(C)nc21,inactive
5,O=c1c(-c2ccc(O)cc2)coc2cc(O)cc(O)c12,inactive
6,C=CCOC(=O)CC(C)C,inactive
7,CCN(CC)CCOC(=O)c1ccc(N)cc1,inactive
8,CC(O)COc1ccccc1 (stereo not given),inactive
9,CCCCC/C(C=O)=C\c1ccccc1,inactive
10,CCc1cc(C(N)=S)ccn1,inactive
11,O=[N+]([O-])c1ccc(O)cc1,inactive
12,Cc1c(N(C)CS(=O)(=O)O)c(=O)n(-c2ccccc2)n1C,inactive
13,CC(C)CC(C)CC(O)CC(C)C (stereo not given),inactive
14,Cc1cccc(C)c1O,inactive
15,O=C(O)Cc1cccc2ccccc12,inactive
16,O=c1cc[nH]c(=O)[nH]1,inactive
17,C=C(C)OC(C)=O,inactive
18,CC(=O)CCC(C)C,inactive and 38.9 µM (active)
19,Cc1cccc2ccccc12,inactive
20,O=C1CCCCCN1,inactive

row,Structure (SMILES),Potency
1,CC(C)Cc1ccc(C(C)C(=O)O)cc1 (stereo not given),inactive
2,COc1cc2c(c(OC)c1OC)-c1ccc(OC)c(=O)cc1[C@@H](NC(C)=O)CC2,inactive
3,C=CC(=O)NC(C)(C)CS(=O)(=O)O,inactive and 43.6 µM (active)
4,COc1ccc(C(=O)c2ccccc2)c(O)c1,inactive
5,CCCCNC(=O)NS(=O)(=O)c1ccc(N)cc1,inactive
6,CC(C)=CCC/C(C)=C/CO,inactive
7,CC(C)(C)CC(C)(C)c1ccc(O)c(-n2nc3ccccc3n2)c1,inactive
8,COc1ccc(O)cc1,inactive
9,CC(=O)c1ccc(S(=O)(=O)NC(=O)NC2CCCCC2)cc1,inactive
10,CC1=NN(c2ccccc2)C(=O)C1,inactive
11,Cc1c(N(C)C)c(=O)n(-c2ccccc2)n1C,inactive
12,CC(C)(C)NCC(O)c1ccc(O)c(CO)c1 (stereo not given),inactive
13,CCOC(=O)C(C)(C)Oc1ccc(Cl)cc1,inactive
14,NC(N)=NC(N)=NCCc1ccccc1,inactive
15,Nc1ccc(N=Nc2ccccc2)c(N)n1,inactive
16,NC(=O)N1c2ccccc2C=Cc2ccccc21,inactive
17,Cc1ccc(O)c(-n2nc3ccccc3n2)c1,inactive
18,CCCCCCCCOc1ccc(C(=O)c2ccccc2)c(O)c1,inactive
19,N[C@@H](Cc1c[nH]c2ccccc12)C(=O)O,inactive
20,C#C[C@]1(O)CC[C@H]2[C@@H]3CCC4=CC(=O)CC[C@@H]4[C@H]3CC[C@@]21CC,inactive
